# Source: PubChem BioAssay (Center for Chemical Genomics, University of Michigan)
# Only a selection was taken, and hits are over-represented in it overall.
# Dicer processing: human Dicer pre-microRNA cleavage inhibition | cat-ELCCA pre-miR-21 Dicer processing, chemiluminescence; hits give high values | Q9UPY3 | 47,000 tested, 6% active | z-score at 25 µM; in the data active = z-score above about 3, passing the limit was not always enough;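 also: plate controls were vehicle for no effect and no enzyme for full effect; higher signal means more uncleaved substrate so more Dicer inhibition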
# Active calls of the source: *.
SMILES,Dicer processing
CSc1ccc(CN2CCN(Cc3ccc(F)cc3)CC2)cc1,2.41
CN(C(=O)c1ccc(Cl)cc1)c1ccc(Cl)cc1C(=O)c1ccccc1,-0.85
FC(F)(F)c1ccc(N2CCNCC2)nc1,-0.41
c1ccc(CN2CCN(C3CCCCC3)CC2)cc1,3.12*
COc1ccccc1CN1CCN(Cc2cc(Br)ccc2O)CC1,8.04*
O=C(NC1CN2CCC1CC2)c1cccc(Cl)c1 (configuration not stated),-0.41
COc1ccc(CN2CCNCC2CCO)c(C)c1C (configuration not stated),-0.24
CCC(C)n1[nH]c(=O)c2c1NC(=O)CSC2c1ccc(OC)cc1 (configuration not stated),-0.44
O=C(O)c1cn(Cc2ccc(Cl)cc2)c2ccccc12,0.07
CSc1ccc(CN2CCN(Cc3cc(Br)ccc3O)CC2)cc1,6.13*
COc1cccc(CNC2CN3CCC2CC3)c1OC (configuration not stated),-1.2
O=C1C(=Cc2ccco2)C(=O)N(c2ccccc2)C(=S)N1c1ccccc1,3.27*
COc1cc(C2NN=C3C4CCN(CC4)C32)cc(OC)c1OC (configuration not stated),-0.41
CCC1(C(=O)c2ccc(C)cc2)C2c3cc(Br)ccc3OC(=O)C21C(=O)OC (configuration not stated),0.29
Cc1ccc(-n2c(SCC(C)C)nc3cccc(F)c3c2=O)cc1C,-0.21
Fc1ccc(CNCCc2c[nH]c3ccccc23)cc1F,1.33
Nc1ccc(Br)cc1C(=O)c1ccccc1Cl,-5.33
CCCc1nc(SCC(=O)c2ccc(Cl)cc2)nc(OC(=O)N(C)C)c1C,10.5
COc1ccc(-n2c(/C=C/c3ccc([N+](=O)[O-])o3)nc3ccccc3c2=O)cc1,0.32
CN1CCc2c(sc3c2C(=O)NC(c2cccnc2)N3)C1 (configuration not stated),-1.26
Fc1cc(F)c2c(c1)C1C=CCC1C(c1cccnc1)N2 (configuration not stated),-2.24
Cc1cc(NC(=O)Oc2ccccc2)no1,0.81
CC1(C)Cc2nc(N3CCCC3)c(C#N)cc2CS1,1.62
c1coc(CNCCc2ccc3c(c2)OCO3)c1,7.68*
Cc1[nH]nc2c1C1(CCN(C)CC1)C(C#N)=C(N)O2,-8.23
SMILES,Dicer processing
O=C(CNC1CCCCC1)c1ccc(O)c(O)c1,10.3*
N#CC(C#N)=NNc1c(Cl)cc(C(F)(F)F)cc1Cl,-0.79
O=C(Cn1cc(C(=O)c2ccccc2)c2ccccc21)NCc1ccc2c(c1)OCO2,3.54*
CN1[C@H]2C[C@H](OC(=O)[C@H](CO)c3ccccc3)C[C@@H]1[C@@H](O)C2,0.7
CC1(C)CSC(Nc2ccccc2F)=N1,0.9
CCOC(=O)C1=C(N)Oc2c(c(=O)oc3ccccc23)C1c1ccc(OC)cc1 (configuration not stated),3.03*
CC(C)(C)c1cc(C(C)(C)C)c2c(c1)C(O)(C(F)(F)F)C(=O)O2 (configuration not stated),-1.79
COc1ccccc1N1CCN(Cc2ccccc2F)CC1,-1.59
COc1ccc(C2SCC(=O)Nc3c2c(=O)[nH]n3C2CCOC(C)(C)C2)cc1 (configuration not stated),-0.66
Clc1ccc(CN2CCN(Cc3ccccc3Cl)CC2)cc1,1.28
C=CCc1c(C)nc(-c2ccc(F)c(Cl)c2)nc1OC(=O)N(C)C,-2.2
CC1(C)CN=C(NCc2ccccn2)S1,4.01*
Cn1cncc1C(O)c1ccccc1 (configuration not stated),0.37
c1cc2c(cc1CCNCc1ccc3c(c1)OCO3)OCO2,2.46
Cc1ccc(-c2nc(OC(=O)N(C)C)cc(C(F)(F)F)n2)cc1Cl,0.06
COc1ccc2c(c1)c(C(=O)O)c(C)n2C,0.29
COc1cccc(-n2c(/C=C/c3c[nH]c4ccccc34)nc3ccccc3c2=O)c1,3.44*
CC(=O)OC1CCC2C3C=CC4=CC(=O)C=CC4(C)C3CCC12C (configuration not stated),-0.23
CSc1ccc(CN2CCN(Cc3ccc(Cl)cc3)CC2)cc1,0.08
CC(C)OC(=O)C1C2c3ccccc3C(c3ccccc32)C1C(=O)OC(C)C (configuration not stated),2.04
CCc1ccc(CNCCc2ccc3c(c2)OCO3)cc1,0.83
CCC(C)n1[nH]c(=O)c2c1NC(=O)CSC2c1ccccc1 (configuration not stated),1.61
C=CCSc1nc2ccccc2c(=O)n1-c1cc(OC)c(Cl)cc1OC,-0.38
Cc1ccc(CN2CCN(C(C)C)CC2)cc1,2.86
COc1cccc(-n2c(/C=C/c3ccco3)nc3ccccc3c2=O)c1,0.91
SMILES,Dicer processing
Cc1onc(-c2ccccc2Cl)c1C(=O)Nc1ccc(Cl)cc1C(=O)c1ccccc1,-0.94
O=c1c2ccccc2[nH]c(=S)n1-c1ccc(Br)cc1Cl,-3.8
CNC(=O)O/N=C1\CC(C)(C)Cc2csc(SC)c21,2.63
O=C(CNc1ccc(-c2ccccc2)cc1)Nc1ccc(Cl)cc1C(=O)c1ccccc1Cl,-0.56
Fc1ccc(CNC2CN3CCC2CC3)cc1 (configuration not stated),3.09*
CCC1C(C#N)=C(N)Oc2c1c(=O)oc1ccccc21 (configuration not stated),-0.66
O=c1c2ccccc2[nH]c(=S)n1-c1ccc(F)cc1F,0.83
O=C(NC1CCCCC1)Oc1cc2oc(=O)sc2cc1Cl,4.08*
CC(C)(N)Cc1ccccc1,-0.46
O=c1c2ccccc2nc(/C=C/c2ccc(O)cc2)n1-c1ccc(O)cc1,1.72
O=C(c1ccco1)c1cn(CCCOc2ccccc2Cl)c2ccccc12,-1.23
c1ccc(CCNCc2ccc3c(c2)OCO3)cc1,-0.43
CC(=O)C1=C(C)OC(N)=C(C#N)C12C(=O)Nc1ccccc12 (configuration not stated),-0.14
CNC(=O)Oc1cccc2cccnc12,0.15
COc1ccc(O)c(CN2CCN(Cc3ccc(Br)cc3)CC2)c1,5.12*
Clc1cccc(CN2CCN(Cc3cccc(Br)c3)CC2)c1,1.31
O=C1CSC(c2ccc3c(c2)OCO3)c2c(n(C3CCCCC3)[nH]c2=O)N1 (configuration not stated),-0.81
CCN(CC)C(=O)Oc1nc(-c2ccccn2)nc(COC)c1CC1CC1,0.76
CC(C)n1[nH]c(=O)c2c1NC(=O)CSC2c1ccccc1 (configuration not stated),-1.27
COCCCn1c(OC(=O)N(C)C)c(C)c(C)nc1=S,-0.8
C=CCSc1nnc(OC(=O)N(C)C)n1-c1cccc(C(F)(F)F)c1,0.96
CC1(C)CCC(C)(C)c2cc(-c3csc(CS(=O)(=O)C(C)(C)C)n3)ccc21,-1.27
Cc1cc(C(=O)Nc2ccc(C(C)(C)C)cc2)nn1C(C)(C)C,-0.53
CCOC(=O)C1=C(N)Oc2c(c(=O)oc3ccccc23)C1c1ccccc1 (configuration not stated),6.54
Oc1ccc(Br)cc1CN1CCN(Cc2cccc(F)c2)CC1,7*
SMILES,Dicer processing
COc1cc(-n2c(SC)nc3ccccc3c2=O)c(OC)cc1Cl,0.26
C/C(=C\c1ccc([N+](=O)[O-])cc1)[N+](=O)[O-],2.74
CC12CCC3C4CCC(=O)C=C4CCC3C1CC[C@]2(C)O (some centres not stated),-0.7
CCNc1nc(NC(C)C)nc(SC)n1,1.12
Oc1ccc(Br)cc1CN1CCN(Cc2ccc(F)cc2)CC1,3.31*
C[C@]12Cc3cn[nH]c3C[C@@H]1CC[C@@H]1[C@@H]2CC[C@@]2(C)[C@H]1CC[C@]2(C)O,0.51
CC1CC2C/C(=N\O)CC1N(C)C2 (configuration not stated),-2.17
